Results reported in PubChem BioAssay AID797 (University of Pittsburgh Molecular Library Screening Center, 2007).
Screen size: about 200,000 compounds; about 110 (0.055%) were called active. The sample as a whole holds a higher share of actives than the screen did. Unmarked numbers belong to inactive results. Rule as the data show it: active = inhibition above about 50%; inactive = the rest.

Each compound was assayed against Serine/threonine-protein kinase D1 (Homo sapiens) (UniProt Q15139) (assay: protein kinase D1 activity blockers – biochemical, fluorescence polarization (AID 797)). Conditions: PKD1 kinase fluorescence polarization assay; active compounds read high; concentration not given here.
Chain of Serine/threonine-protein kinase D1 (Homo sapiens) (Q15139 whole entry, looked up): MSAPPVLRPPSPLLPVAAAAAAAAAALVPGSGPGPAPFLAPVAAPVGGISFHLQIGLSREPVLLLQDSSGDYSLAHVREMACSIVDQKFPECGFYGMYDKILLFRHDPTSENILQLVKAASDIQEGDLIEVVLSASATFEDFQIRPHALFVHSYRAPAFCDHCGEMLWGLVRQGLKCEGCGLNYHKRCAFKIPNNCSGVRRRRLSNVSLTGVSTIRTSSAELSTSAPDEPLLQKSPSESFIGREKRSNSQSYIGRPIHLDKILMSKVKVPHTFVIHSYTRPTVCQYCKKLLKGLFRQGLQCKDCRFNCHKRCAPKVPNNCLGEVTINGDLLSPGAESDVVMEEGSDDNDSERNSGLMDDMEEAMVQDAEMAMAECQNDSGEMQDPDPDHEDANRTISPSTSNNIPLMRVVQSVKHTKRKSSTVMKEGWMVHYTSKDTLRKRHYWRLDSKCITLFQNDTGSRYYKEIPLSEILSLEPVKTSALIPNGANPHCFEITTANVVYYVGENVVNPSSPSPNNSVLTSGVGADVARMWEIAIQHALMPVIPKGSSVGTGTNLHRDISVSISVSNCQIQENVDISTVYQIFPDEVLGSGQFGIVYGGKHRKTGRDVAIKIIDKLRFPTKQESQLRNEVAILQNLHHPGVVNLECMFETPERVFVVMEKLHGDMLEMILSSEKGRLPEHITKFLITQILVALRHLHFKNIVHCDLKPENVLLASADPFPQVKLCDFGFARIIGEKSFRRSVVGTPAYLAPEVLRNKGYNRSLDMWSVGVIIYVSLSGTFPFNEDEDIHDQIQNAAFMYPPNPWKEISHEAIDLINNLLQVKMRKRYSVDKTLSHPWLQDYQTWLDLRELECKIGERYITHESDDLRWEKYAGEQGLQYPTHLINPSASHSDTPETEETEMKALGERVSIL

Going from `COc1ccc(OCC(=O)NN2Cc3ccccc3C2=N)cc1` to `O=C(COc1ccc(-c2ccccc2)cc1)NN=C1CCCC1`, the inhibition falls from 8.39% to -5.5%.

Compared with `COc1cccc(NC(=O)C(Sc2nnnn2C)c2ccccc2)c1` (stereo not given), `COC(=O)c1ccccc1SC1CC(=O)N(c2cccc(C)c2)C1=O` (stereo not given) is lower in inhibition: 9.09% for the first, -3.82% for the second.

Compared with `Cc1cccc(/C(N)=N/OC(=O)c2ccccc2Cl)c1`, `Cc1cccc(NS(=O)(=O)c2ccc(C)c(C(N)=O)c2)c1` is lower in inhibition: -1.38% for the first, -2.59% for the second.

First: O=C(NC1CCCCC1)C1CC(=O)N(CCc2ccccc2)C1 (stereo not given)
Second: S=C(NN=C1CCN(Cc2ccccc2)CC1)NC1CCCCC1
The inhibition of the first is lower: -8.12% for the first, 1.24% for the second.

Going from `Cc1cc(/C=C(/C#N)C(=O)Nc2ccc(Cl)cc2)c(C)n1-c1cccnc1` to `O=C(Nc1nnc(Cc2ccc(Cl)cc2)s1)c1cccnc1`, the inhibition falls from 1.34% to -1.74%.

First: CCN1CN(Cc2ccccc2)CNC1=S
Second: Cc1c(Br)c([N+](=O)[O-])nn1CC(=O)N1CCN(Cc2ccccc2)CC1
The inhibition of the first is lower: -12% for the first, 6.58% for the second.

First: CCNC(=O)CC1C(=O)N(c2ccc(F)cc2)C(=O)N1Cc1cccs1 (stereo not given)
Second: O=C1CCCC2=C1C(c1cccs1)CC(=O)N2c1ccc(F)cc1 (stereo not given)
The inhibition of the first is higher: 4.62% for the first, -3.47% for the second.

Going from `CCOc1ccc(N2C(=O)Nc3ccccc3C2(O)C(=O)NCc2ccco2)cc1` (stereo not given) to `Cc1ccc2c(c1)N(CC(=O)N(Cc1ccccn1)Cc1ccco1)C(=O)C(C(C)C)O2` (stereo not given), the inhibition falls from -4.75% to -5.96%.

Going from `CN(C)/C=C(\C#N)C(=O)c1cccnc1Oc1cccc(F)c1` to `O=Cc1ccc(Oc2cccc(C(F)(F)F)c2)nc1`, the inhibition rises from 5.99% to 7.02%.

Compared with `CCCCn1nc(C(=O)OCC(=O)Nc2sccc2C(N)=O)c2ccccc2c1=O`, `C/C(N)=C(/C#N)C(=O)COC(=O)c1cc(-c2cccc(Br)c2)nc2ccccc12` is lower in inhibition: 4.31% for the first, -0.94% for the second.

Compared with `Cc1ccc(NC(=S)N(CCCN2CCC(C)CC2)Cc2ccco2)cc1`, `Cc1ccc(NC(=O)C(=O)NCC2CCN(C(=O)c3cccc([N+](=O)[O-])c3)CC2)cc1` is higher in inhibition: 2.06% for the first, 4.77% for the second.

Compared with `Cc1ccc2cc(CCNC(=O)c3c(-c4ccccc4Cl)noc3C)c(=O)[nH]c2c1`, `COc1cc(OC)c(C2=NOC(C(=O)Nc3c(C)n(C)n(-c4ccccc4)c3=O)C2)cc1Cl` (stereo not given) is higher in inhibition: 0.32% for the first, 5.19% for the second.

First: CC(C)CC(CO)N1CCN(C(=O)c2ccc(Cl)cc2Cl)CCC1=O (stereo not given)
Second: CCN(CC)CC1(O)CCN(C(=O)c2ccc(Cl)c(Cl)c2)CC1
The inhibition of the first is lower: -14% for the first, 6.8% for the second.

Going from `CN(CC(=O)Nc1ccccc1F)CC(=O)Nc1ccccc1Br` to `Cn1c(CCC(=O)Nc2ccccc2F)nnc1SCC(=O)Nc1ccccc1Cl`, the inhibition rises from -7.89% to -1.31%.

First: COc1ccc(N=C2SC(C(=O)Nc3ccc(F)cc3)CC(=O)N2C)cc1 (stereo not given)
Second: Cc1ccc(C(=O)CNc2ccc(F)cc2)cc1
The inhibition of the first is higher: -4.67% for the first, -19.1% for the second.

Compared with `CCOc1ccc(-c2c(C)n([O-])c3c([n+]2=O)CCCC3)cc1`, `CCc1ccc(-c2cc(C(=O)NN3CCN(C)CC3)c3ccccc3n2)cc1` is higher in inhibition: -3.86% for the first, 6.48% for the second.

Compared with `Cn1cc(/C=C/c2nc3ccccc3c(=O)n2-c2cccc([N+](=O)[O-])c2)c2ccccc21`, `S=c1[nH]cc(-c2ccc(Cl)cc2)n1-c1ccccc1` is lower in inhibition: -2.78% for the first, -3.56% for the second.

First: CC(=O)c1ccc(Oc2cc(C)nc(-n3nc(C)cc3C)n2)cc1
Second: COc1ccccc1/C=N\Nc1cc(C)nc(-n2nc(C)cc2C)n1
The inhibition of the first is lower: -3.62% for the first, 2.16% for the second.

First: CCCCCC(=O)NC(=S)NNC(=O)c1ccc([N+](=O)[O-])cc1
Second: CCN(CC)CCNC(=O)CCCCCn1c(=O)[nH]c2cc(C(=O)OC)ccc2c1=O
The inhibition of the first is higher: -0.76% for the first, -5.2% for the second.

Compared with `O=C(CN1C(=O)NC2(CCCCCC2)C1=O)NC1CC1`, `COc1ccc(S(=O)(=O)N2CCN(C(=O)NC3CCCCC3)CC2)cc1` is higher in inhibition: -5.29% for the first, -1.15% for the second.

Going from `CC1(C)CC(=O)C(N=Nc2ccc(S(=O)(=O)N3CCCCCC3)cc2)=C(O)C1` to `Cc1ccc(/C=C/C(=O)Nc2cc(S(=O)(=O)N3CCCCCC3)ccc2OCC(F)(F)F)o1`, the inhibition falls from 4.42% to -9.11%.

Going from `O=C(O)Cc1ccc(NCc2ccccc2Cl)cc1` to `O=C(Cc1c[nH]c2ccccc12)N/N=C/c1cccc(F)c1`, the inhibition rises from 0.93% to 12.4%.

First: Cc1ccc(C(=O)Cc2nnc(C)s2)cc1
Second: Cc1nc(-c2ccc(Cl)cc2)sc1C(=O)CBr
The inhibition of the first is lower: 1.06% for the first, 2.56% for the second.

Compared with `CC(=O)Nc1ccc(NC(=S)NC(=O)/C=C/c2ccccc2)cc1`, `CC(NC(=O)C(=O)N/N=C/c1ccc(Cl)cc1)c1ccccc1` (stereo not given) is higher in inhibition: -7.92% for the first, -2.86% for the second.

First: CCOc1cc2[nH]c(=S)n(Cc3ccc(C(=O)NCCOC)cc3)c(=O)c2cc1OCC
Second: COc1ccc(NC(=O)CCNS(=O)(=O)c2ccc3c(c2)c(=O)n(C)c(=O)n3C)cc1OC
The inhibition of the first is lower: -4.22% for the first, -3.26% for the second.

Going from `COC(=O)C1(O)CC(C(C)C)=NN1C(=O)c1ccc(Cl)cc1` (stereo not given) to `CC(C)c1ccc(-c2noc(C3CCCN(S(C)(=O)=O)C3)n2)cc1` (stereo not given), the inhibition rises from -10.1% to 0.73%.

First: COc1ccc(CCNC(=O)COC(=O)C2CCCCC2)cc1
Second: O=C(CSc1ncnc2c1nnn2Cc1ccc(F)cc1)NC1CCCC1
The inhibition of the first is higher: 1.52% for the first, -10.6% for the second.

Compared with `CN(CCc1cnn(C)c1)Cc1cn(C)nc1-c1ccccc1F`, `O=C(/C=C/c1ccc2c(c1)OCO2)NCc1cn2cc(Cl)ccc2n1` is lower in inhibition: 0.1% for the first, -5.4% for the second.

Going from `CC1=NN(C(=O)CCCc2ccccc2)C(O)(C(F)(F)F)C1` (stereo not given) to `O=C(CCCc1ccccc1)NCc1ccccc1`, the inhibition falls from -2.79% to -6.66%.

First: O=C(CC1SC(=Nc2ccccc2F)N(CCN2CCOCC2)C1=O)Nc1ccc(F)cc1F (stereo not given)
Second: Cn1c(=O)c2cc(S(=O)(=O)NCCC(=O)Nc3ccc(F)cc3F)ccc2n(C)c1=O
The inhibition of the first is higher: 1.23% for the first, -2.88% for the second.

First: O=C(Nc1cccnc1)c1ccc(Cl)cc1[N+](=O)[O-]
Second: O=[N+]([O-])c1ccccc1SNc1ccccn1
The inhibition of the first is higher: -1.12% for the first, -1.62% for the second.

First: COc1ccc(NC(=S)NCc2cccs2)c(OC)c1
Second: COc1cccc(CNC(=O)CCN2C(=S)NC(C)(C)CC2C)c1 (stereo not given)
The inhibition of the first is lower: 7.19% for the first, 16.6% for the second.

Going from `CC(C)NC(=S)N1CCN(C(c2ccccc2)c2ccccc2)CC1` to `O=C(NC(=S)N1CCN(Cc2ccccc2)CC1)c1ccccc1`, the inhibition falls from 3.7% to -10.3%.

Compared with `Cc1cc(C(=O)CC#N)c(C)n1-c1c(C)n(C)n(-c2ccccc2)c1=O`, `COC(=O)C1=C(C)N(c2ccc(C)cc2)/C(=C/c2ccc(O)cc2)C1=O` is higher in inhibition: -2.44% for the first, 1.38% for the second.

Compared with `CCS(=O)(=O)c1ccc2c(c1)N(S(=O)(=O)c1ccccc1)CC(C(=O)O)O2` (stereo not given), `O=C(Nc1cc(S(=O)(=O)N2CCOCC2)ccc1Cl)c1cc(=O)c2ccccc2o1` is lower in inhibition: 2.03% for the first, -4.37% for the second.

Going from `CC1(C)CC(=O)C2=C(C1)N=C1SCCC(=O)N1C2c1ccc(C(F)(F)F)cc1` (stereo not given) to `NC(=O)c1ncc(C(F)(F)F)cc1Oc1ccc(F)cc1`, the inhibition falls from -8.04% to -8.91%.

Going from `CN1CCN(C(c2cc3cc4c(cc3[nH]c2=O)OCCO4)c2nnnn2C2CCCC2)CC1` (stereo not given) to `CC(C)N1CCC(=NNc2ccc([N+](=O)[O-])cc2S(=O)(=O)N2CCOCC2)CC1`, the inhibition falls from -0.35% to -0.4%.

Going from `S=C(NC1CCCCC1)NN1CCOCC1` to `OCCCC1CCCCN1Cc1nc(Cc2ccccc2Cl)no1` (stereo not given), the inhibition rises from -5.63% to 0.81%.

First: COCCSc1nnc(NC(=O)c2cc(OC)c(OC)cc2[N+](=O)[O-])s1
Second: CCc1c(C)nc2c(OC)cccc2c1Cl
The inhibition of the first is lower: -3.97% for the first, -2.35% for the second.

First: Cc1cn(C)c(=O)n(C)c1=O
Second: Cn1nccc1CNC(=O)c1ccnn1C
The inhibition of the first is higher: 1.43% for the first, -0.52% for the second.

Going from `N#Cc1ccc(-c2nc3cc(C#N)c(C#N)cc3nc2-c2ccccc2)cc1C#N` to `N#Cc1cccc(Nc2c3c(nc4ccccc24)CCCC3)c1`, the inhibition falls from 9.6% to 1.12%.

First: C=CCC(C(=O)c1ccccc1)[N+](C)(C)CC=C (stereo not given)
Second: Cc1cccc(C(=O)OC(C)CN2CCN(C)CC2)c1 (stereo not given)
The inhibition of the first is lower: -3.34% for the first, 1.4% for the second.

First: Cc1cc(C)cc(C(=O)NC(=S)Nc2ccc3[nH]c(=O)[nH]c3c2)c1
Second: O=C1CN(C(=O)COC(=O)c2cnc(Cl)c(Cl)c2)c2ccccc2N1
The inhibition of the first is higher: 20.7% for the first, 1.7% for the second.

Compared with `Cc1ccc(S(=O)(=O)Cc2cc(-c3ccc(Cl)cc3)no2)cc1`, `Cc1ccc(-c2nnc(SCC(=O)N/N=C/c3cccs3)n2-c2ccc(C)cc2)cc1` is lower in inhibition: -1.03% for the first, -3.67% for the second.

Compared with `CCOc1ccc(-n2c(SCC(=O)NC3CCS(=O)(=O)C3)nnc2-c2cccnc2)cc1` (stereo not given), `COc1ccc(-c2ccc(CCC(=O)O)n2-c2ccc(O)cc2)cc1` is lower in inhibition: 0.66% for the first, -3.57% for the second.

First: CN(Cc1ccc2nsnc2c1)Cc1nc(Cc2cccc(F)c2)no1
Second: Oc1ccc2ccc3cccc[n+]3c2c1
The inhibition of the first is higher: 5.24% for the first, -0.84% for the second.

First: Cc1nnsc1C(=O)Nc1cccc(Cl)c1C
Second: C/C(=N\OCC(=O)Nc1ccc(Br)cc1)c1cccs1
The inhibition of the first is higher: -5.78% for the first, -6.23% for the second.

`COc1ccc(Nc2cc(C)nc(-n3nc(C)cc3C)n2)cc1` was tested, and the inhibition was 56.8% (active).
